From PubChem
An excerpt weighted towards active compounds, which were near 8.1% of everything screened.
KB-V1 cytotox: qHTS assay for MDR1-selective chemotherapeutics: Primary screen using the drug-selected MDR subline cells KB-V1; 400,000 tested, 3.4% active; Potency, µM (highest dose often 46.1 µM), usual class: cytotoxic; KB-V1 MDR cells viability, CellTiter-Glo, 72 h; also: % is scaled to controls: 0 for no effect and ±100 for the full control effect; nearly all actives have a fitted effect of over 60% in size
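KB-V1 cells (P-gp-expressing MDR subline of KB-3-1) in phenol-red-free DMEM with 10% FBS were exposed to library compounds over a concentration series for 72 h at 37 degrees C. Viability read by CellTiter-Glo luminescence; concentration-effect curves fitted after normalization.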
MCF10A rereplic: A quantitative high throughput screen for small molecules that induce DNA re-replication in MCF 10a normal breast cells. Potency, µM (series often up to 46.1 µM), without a hit: at the top dose activity, positive = re-replication, hits mostly activators. MCF 10A DNA re-replication, Hoechst nuclear intensity, 48 h. 350,000 tested, 2.9% active; also: % of control where 0% means no effect; nearly all actives have a fitted effect of over 50% in size
ELG1 DNA repair: qHTS screen for small molecules that inhibit ELG1-dependent DNA repair in human embryonic kidney (HEK293T) cells expressing luciferase-tagged ELG1; AID 504467, 2011; Potency, µM (top dose mostly 46.1 µM), for the others: at the highest dose activity change, negative = inhibition, hits mostly inhibitors; HEK293T ELG1-luciferase reporter, luminescence, 16 h; DNA damage induced by 5-fluorouridine; 330,000 tested, 2.3% active; also: % is scaled to controls: 0 for no effect and ±100 for the full control effect; nearly all actives have a fitted effect of over 55% in size
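Luminescence from the luciferase reporter, measured 30 min after ONE-Glo reagent at room temperature, was the read-out. Beforehand, 2,000 cells per well were exposed for 16 hr at 37 °C to 5-fluorouridine together with compound or vehicle.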
SW480 rerep: A quantitative high throughput screen for small molecules that induce DNA re-replication in SW480 colon adenocarcinoma cells; 340,000 tested, 1.8% active; AID 624297, 2012; Potency, µM (top dose mostly 46.1 µM), inactives show at the highest dose re-replication activation, hits mostly activators; SW480 DNA re-replication, Hoechst DNA content imaging, 48 h; also: % of control where 0% means no effect; nearly all actives have a fitted effect of over 55% in size
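Image-based read-out: total Hoechst fluorescence of nuclei (405 nm excitation, 500-530 nm emission), with hits raising the fraction of high-intensity nuclei. SW480 colon cells incubated 48 hr with compounds at 37 C.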
KB-3-1 cytotox: qHTS assay for MDR1-selective chemotherapeutics: Primary screen using the parental adenocarcinoma cell KB-3-1 | KB-3-1 viability, CellTiter-Glo ATP luminescence, 72 h | Potency, µM (titrated, usually from 46.1 µM), hits mostly cytotoxic | 400,000 tested, 1.4% active | AID 1347075, 2019; also: % is scaled to controls: 0 for no effect and ±100 for the full control effect; nearly all actives have a fitted effect of over 60% in size
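KB-3-1 cells, DMEM (no phenol red) + 10% FBS; compound by pin transfer, 72 h, 37 °C. Readout: CellTiter-Glo luminescence after 10 min. Data normalized, curve-fitted.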
Numbers without * were called inactive; ! = repeats disagree; [ ] = remark or other dose. Calls follow the shape of the dose curve; as a rule, active = well fitted curve in the direction sought with a large enough effect; inconclusive = small, poorly fitted or top-dose-only effect, or another doubt; inactive = no such curve, though single readings can be large; an effect the other way counts as inactive or inconclusive. Potency is read from the fitted curve at half-maximal effect.

`CCOC(=O)c1c(Nc2ccccc2OCCOC)n[nH]c1C` gave KB-V1 cytotox inactive, MCF10A rereplic 1%, ELG1 DNA repair 21µM*, SW480 rerep -5% and KB-3-1 cytotox inactive.
For CCOC(=O)c1ccccc1NC(=O)Cc1ccc(S(=O)(=O)N2CCCC2)s1 the results were KB-V1 cytotox inactive, MCF10A rereplic inconclusive, ELG1 DNA repair 26µM*, SW480 rerep -4% and KB-3-1 cytotox inactive.
`O=C(Nc1cccnc1)c1cccc(S(=O)(=O)N2CCc3ccccc32)c1` gave KB-V1 cytotox 10µM*, MCF10A rereplic 1%, ELG1 DNA repair inconclusive, SW480 rerep -1% and KB-3-1 cytotox inconclusive.
`COc1ccc(CCNC(=O)c2ccc(CNS(=O)(=O)c3cc(C)ccc3C)cc2)cc1OC` gave KB-V1 cytotox inconclusive, MCF10A rereplic 7%, ELG1 DNA repair 21µM*, SW480 rerep -4% and KB-3-1 cytotox inactive.
C[N+]1(CC(=O)c2ccc(-c3ccccc3)cc2)CCOCC1 was read as KB-V1 cytotox inactive and KB-3-1 cytotox inactive.
Screening Cc1cc2oc(C(=O)N(Cc3ccc(N(C)C)cc3)CC3CCCO3)c(C)c2cc1C (stereo not given) returned KB-V1 cytotox inactive, MCF10A rereplic 4%, ELG1 DNA repair 6%, SW480 rerep -5% and KB-3-1 cytotox inactive.
`COCc1c(C(=O)Nc2ccc3nc(N4CCOCC4)sc3c2)oc2ccccc12` gave KB-V1 cytotox inactive, MCF10A rereplic inconclusive, ELG1 DNA repair 13µM*, SW480 rerep inconclusive and KB-3-1 cytotox inactive.
For CCCC(=O)NC(c1ccc(Cl)cc1)c1ccc2cccnc2c1O (stereo not given) the results were KB-V1 cytotox inconclusive, MCF10A rereplic inconclusive, ELG1 DNA repair inconclusive, SW480 rerep 2.9µM* and KB-3-1 cytotox inconclusive.
For COc1ccc(NS(=O)(=O)c2cc(C(=O)N3CCN(C/C=C/c4ccccc4)CC3)ccc2C)cc1 the results were KB-V1 cytotox 5.8µM*, MCF10A rereplic 11%, ELG1 DNA repair inconclusive, SW480 rerep -1% and KB-3-1 cytotox 18µM*.
Screening COc1ccccc1/C=C/C(=O)N1CCN(S(=O)(=O)c2cccs2)CC1 returned KB-V1 cytotox inactive, MCF10A rereplic 1%, ELG1 DNA repair 21µM*, SW480 rerep -7% and KB-3-1 cytotox inactive.
Screening COc1ccc(NC(=O)CN2CCCN(Cc3ccc(Cl)cc3)S2(=O)=O)cc1Cl returned KB-V1 cytotox inactive and KB-3-1 cytotox inactive.
`COC(=O)c1ccc(C(=O)OC)c(NC(=O)COC(=O)c2ccc(OC)c(OC)c2OC)c1` gave KB-V1 cytotox inactive, MCF10A rereplic 31%, ELG1 DNA repair 5.8µM*, SW480 rerep 5% and KB-3-1 cytotox inactive.
Screening O=C(Nc1c(F)cccc1F)c1cnc(N2CCN(c3ccccn3)CC2)c2ccccc12 returned KB-V1 cytotox 10µM*, MCF10A rereplic 20%, ELG1 DNA repair 18µM*, SW480 rerep 15% and KB-3-1 cytotox inconclusive.
O=S(=O)(Nc1cccc(C(F)(F)F)c1)c1ccc(-c2cnc(C3CC3)o2)cc1 was read as KB-V1 cytotox 8.2µM* and KB-3-1 cytotox 10µM*.
Screening O=C(CSc1n[nH]c(=O)n1C1CC1)Nc1ccccc1 returned KB-V1 cytotox inactive, MCF10A rereplic 13%, ELG1 DNA repair 19%, SW480 rerep 3% and KB-3-1 cytotox inactive.
Screening COc1cc(NC(=O)C2CCCN(S(=O)(=O)c3cccc4nsnc34)C2)cc(OC)c1 (stereo not given) returned KB-V1 cytotox inactive, MCF10A rereplic 5%, ELG1 DNA repair 23µM*, SW480 rerep -11%[9.22 µM] and KB-3-1 cytotox inactive.
`CC(=O)c1cccc(NS(=O)(=O)c2cc(-c3onc(C)c3C)ccc2C)c1` gave KB-V1 cytotox inconclusive and KB-3-1 cytotox 15µM*.
Screening COCCn1c(SCC(=O)N2CCCCC2)nc2ccccc2c1=O returned KB-V1 cytotox 4.1µM*, MCF10A rereplic -6%, ELG1 DNA repair 6%, SW480 rerep -1% and KB-3-1 cytotox inactive.
`Cc1cc(C(=O)Cn2nnc3ccccc3c2=O)c(C)n1-c1ccccc1F` gave KB-V1 cytotox inconclusive, MCF10A rereplic inconclusive, ELG1 DNA repair inconclusive, SW480 rerep 13% and KB-3-1 cytotox 5.2µM*.
For CC1(c2nnnn2C2CCCC2)CCC(=O)N1c1ccc2c(c1)OCCO2 (stereo not given) the results were KB-V1 cytotox inactive and KB-3-1 cytotox inactive.
Screening COc1ccc(N2CCN(C(=O)COC(=O)[C@@H](NC(=O)OCc3ccccc3)C(C)C)CC2)cc1 returned KB-V1 cytotox 6.5µM*, MCF10A rereplic 4%, SW480 rerep -1% and KB-3-1 cytotox inactive.
`O=C1NN=C2CCCCCCCCCCC12` (stereo not given) gave KB-V1 cytotox inactive and KB-3-1 cytotox inactive.
For COc1ccc(CCC(=O)Nc2cccc(S(=O)(=O)N3CCCCCC3)c2)cc1OC the results were KB-V1 cytotox inactive, MCF10A rereplic 13%, ELG1 DNA repair inconclusive, SW480 rerep 22% and KB-3-1 cytotox inactive.
For CCN(CC)S(=O)(=O)c1ccc2c(c1)c(=O)c(C(=O)NCc1ccc(Cl)cc1)cn2C the results were KB-V1 cytotox inactive and KB-3-1 cytotox inactive.
`CCN(CC)S(=O)(=O)c1ccc(C(O)=C(C#N)c2nc3ccccc3n2C)cc1` gave KB-V1 cytotox inactive, MCF10A rereplic inconclusive, SW480 rerep 21% and KB-3-1 cytotox inconclusive.
For O=C(CSc1oc(-c2ccccc2)nc1S(=O)(=O)c1ccc(Br)cc1)c1ccccc1 the results were KB-V1 cytotox inactive and KB-3-1 cytotox inconclusive.
`CNC(=O)/C(C#N)=C/c1c(N(Cc2ccccc2)Cc2ccccc2)nc2ccccn2c1=O` gave KB-V1 cytotox 2.6µM*, MCF10A rereplic -1%, ELG1 DNA repair 18µM*, SW480 rerep -7% and KB-3-1 cytotox inactive.
Screening COc1ccc(OCC(=O)NCc2nc(-c3ccccc3)no2)cc1 returned KB-V1 cytotox inactive, MCF10A rereplic inconclusive, SW480 rerep 3% and KB-3-1 cytotox inactive.
Screening CSc1nc(NCc2ccccc2)c2c3c(sc2n1)CN(C)CC3 returned KB-V1 cytotox inconclusive, MCF10A rereplic 23µM*, ELG1 DNA repair 14%, SW480 rerep 1% and KB-3-1 cytotox inactive.
For Cc1cccc(NC(=O)CN(C)S(=O)(=O)c2ccc3c(c2)c(=O)n(C)c(=O)n3C)c1 the results were KB-V1 cytotox inactive and KB-3-1 cytotox inactive.
